# Screening data: PubChem, National Center for Advancing Translational Sciences (NCATS)
# In the library only some 8.7% were active in any assay of this set; here they are far more common.
# ALOX12 inh: Primary qHTS assay for inhibitors of human arachidonate 12S-lipoxygenase (ALOX12): Round 2; Polyunsaturated fatty acid lipoxygenase ALOX12 (Homo sapiens), P18054; purified 12hLO, xylenol orange hydroperoxide absorbance; Potency, µM (highest dose often 108 µM), inactives show at the highest dose activity change, negative = inhibition, most hits filed as inhibitors; 580,000 compounds, 1.1% hits; AID 1671190, 2021; note: % is set by controls: 0 for no effect and ±100 for the full control effect
#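 Purified human 12hLO (150 nM final) in 25 mM Hepes, 0.01% Triton X-100, pH 7.0 was preincubated 15 min at room temperature with compound. Then 40 uM arachidonic acid was added, 30 min. Hydroperoxide was read by Fe-XO absorbance ratio 573/405 nm.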
# Sfp inh: qHTS Assay for Inhibitors of Bacillus subtilis Sfp phosphopantetheinyl transferase (PPTase). 4'-phosphopantetheinyl transferase ffp (Bacillus subtilis), Q9F4F7. Biochemical Sfp PPTase activity, qHTS. Potency, µM, without a hit: largest response in the series, negative = inhibition, most hits filed as inhibitors. 310,000 compounds, 3.5% hits;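 note: the enzyme is Sfp with the accession as filed and its product quenches rhodamine fluorescence; 0% = enzyme reaction without inhibitor and -100% = no enzyme wells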
#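 Step 1, compound plus 15 nM Sfp-PPTase, 15 min, room temperature. Step 2, add rhodamine-CoA (5 uM) and BHQ-2-YbbR (12.5 uM). Step 3, read 525/598 nm fluorescence at 0 and 30 min.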
# BAZ2B inh: qHTS Assay for Inhibitors of BAZ2B | Bromodomain adjacent to zinc finger domain protein 2B (Homo sapiens), Q9UIF8 | AlphaScreen BAZ2B-H3K14Ac peptide displacement | Potency, µM (highest dose often 114 µM), without a hit: top-dose activity change, negative = inhibition, hits mostly inhibitors | 360,000 compounds, 4.4% hits | AID 504333, 2011; note: % is set by controls: 0 for no effect and ±100 for the full control effect; nearly all actives have a fitted effect of over 60% in size
#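 Multi-concentration screen (max 110 uM) measuring displacement of acetylated histone H3 peptide from BAZ2B by AlphaScreen, using 50 nM protein, 50 nM peptide and 10 ug/mL streptavidin donor plus Ni-chelate acceptor beads.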
# G9a block: qHTS Assay for Inhibitors of Histone Lysine Methyltransferase G9a; AID 504332, 2011; Histone-lysine N-methyltransferase EHMT2 (Homo sapiens), Q96KQ7; G9a H3K9 monomethylation, AlphaScreen, 2 h; 350,000 compounds, 8.8% hits; Potency, µM (doses to about 102 µM), for the others: at the top dose activity, negative = inhibition, actives largely listed as inhibitors; note: % is set by controls: 0 for no effect and ±100 for the full control effect; nearly all actives have a fitted effect of over 75% in size
#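 Using a bead-based AlphaScreen, monomethylated H3K9 product from 2 h room-temperature reactions (G9a 20 nM, peptide 500 nM, SAM 20 uM) was detected with 0.5 ug/mL rabbit anti-H3K9me1 antibody.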
# JMJD2A Tudor: qHTS Assay for Inhibitors of JMJD2A-Tudor Domain | 390,000 compounds, 4.4% hits | Lysine-specific demethylase 4A (Homo sapiens), O75164 | AlphaScreen JMJD2A-Tudor / H3K4me3 peptide binding | Potency, µM (series often up to 114 µM), inactives show at the highest dose activity change, negative = inhibition, actives largely listed as inhibitors | AID 504339, 2011; note: % is set by controls: 0 for no effect and ±100 for the full control effect; nearly all actives have a fitted effect of over 50% in size
# HP1b chromo inh: HTS for Inhibitors of HP1-beta Chromodomain Interactions with Methylated Histone Tails; Chromobox protein homolog 1 (Homo sapiens), P83916; AlphaScreen HP1-beta / biotin-H3K9me3 peptide binding; Potency, µM (top dose mostly 114 µM), without a hit: top-dose activity change, negative = inhibition, most hits filed as inhibitors; 390,000 compounds, 0.56% hits; AID 540317, 2011; note: nearly all actives have a fitted effect of over 70% in size
#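 Compound inhibition of the preformed complex between 50 nM HP1-beta and 50 nM biotinylated H3K9me3 peptide was read by AlphaScreen. Buffer was PBS pH 7.4 with 0.01% Tween-20. Incubations ran 30 min at room temperature, with 10 ug/mL donor/acceptor beads.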
# Active calls of the source: *; ? = inconclusive; . = not tested or not shown; ! = not active in a repeat; [ ] = another dose, or the depositor's remark. Calls come from the whole dose curve; as a rule, active = well fitted curve in the direction sought with a large enough effect; inconclusive = small, poorly fitted or top-dose-only effect, or another doubt; inactive = no such curve, though single readings can be large; an effect the other way counts as inactive or inconclusive. Potency is the fitted concentration of half-maximal effect.
SMILES,ALOX12 inh,Sfp inh,BAZ2B inh,G9a block,JMJD2A Tudor,HP1b chromo inh
N/C(=N\OS(=O)(=O)c1ccccc1)c1ccccn1,33%,-20%,22µM*,?,3.5µM*,44%
COc1cc(OC)c(/C=N/NC(N)=S)cc1Br,?,-14%,-1%,?,-5%,31%
COc1ccc(Nc2nc(-c3sc(N)nc3C)cs2)cc1,?,18µM*,14µM*,?,50µM*,?
O=C(C1=C(O)C(=O)N(CCCN2CCOCC2)C1c1ccccn1)c1cc2ccccc2o1 (centres undefined),?,-3%,?,40µM*,-25%,29%
C/C=C\C=C\C(=O)N1CC2(CC(c3cccc(NC(=O)CC)c3)=NO2)C[C@H]1C(N)=O (some centres undefined),-9%,35µM*,-11%,?,-27%,27%
Oc1ccccc1C=NNC(=S)NN=Cc1ccccc1O,?,.,.,.,20µM*,-16%[57 µM]
COC(=O)c1c(NC(=O)c2c(OC)cccc2OC)sc2c1CCCC2,?,.,8%,?,-8%,-26%
COc1ccc(-c2cc(=O)n(-c3cccc(C)c3)[nH]2)cc1OC,15%,.,.,.,.,.
O=C(Cc1cccc(C(F)(F)F)c1)N1CCCc2ncc(C(=O)N3CCCC[C@@H]3Cc3ccccc3)cc21,17%,.,.,.,.,.
CCOC(=O)c1cc(-c2ccco2)nc2c1c(C)nn2-c1ccccc1,35µM*!,?,.,?,47%,22%
CCCCOc1ccc(OCCN)cc1,3%,.,.,.,.,.
Cc1ccc(C(C)C)c(OCC(O)CN(C)Cc2ccccc2)c1 (centres undefined),?,15%,-1%,13%,-22%,36%
CSCc1c(C(=O)OCC(=O)c2ccc[nH]2)oc2ccccc12,.,.,-11%,25µM*,-26%,7%
CC(C)c1nnc2sc(-c3ccc4c(c3)OCO4)nn12,-3%,.,.,.,.,.
O=C(Cc1ccccc1)NC(=S)Nc1ccc(OC(F)F)cc1,35µM*,15%,-17%,9%,-6%,47%
Cc1ccc(OCCOCCNC(C)C)c(Br)c1,?,-22%,56µM*,.,10µM*,?
O=C(/C=C/c1c(F)cccc1Cl)NCc1ccco1,7%,-14%,-4%,14%,-14%,2%
O=C(c1ccccc1)C(CN1CCCCC1)c1ccccc1 (centres undefined),45µM*,.,.,.,16%,26%
Cc1cc(=O)oc2cc(OCC(=O)N3c4ccccc4CC3C)ccc12 (centres undefined),-2%,-5%,12%,-6%[59 µM],-9%,17%
COc1cccc2sc(N(CCCN(C)C)C(=O)c3ccc(S(=O)(=O)N4CCc5ccccc5C4)cc3)nc12,?,-19%,?,?,?,-9%
COc1ccc(SN=C2C(C)=CC(=O)C=C2C)cc1,-16%,-11%,?,16µM*,?,?
O=C(NCc1ccccc1Cl)C1CCCN(c2ncnc3nc[nH]c23)C1 (centres undefined),3%,.,.,.,.,.
CCCNC(=O)C(NS(=O)(=O)c1ccc2c(c1)c(=O)n(C)c(=O)n2C)c1ccccc1 (centres undefined),4%,12%,-2%,40µM*,-13%,37%
